Values joined by “and” are separate entries in the source; they are usually repeats but may differ in a detail not shown here. Equal entries are not always repeated. More than one record can exist for a structure, and the calls need not agree. Active and inactive are the calls of the source. How the source made its calls: active means hit-call score of the fitted dose curve at least 0.9, where 1 is the maximum; inactive means score below 0.9.
What was measured:
[1] = read-out: Interleukin-8 (IL8), CXCL8 (gene 3576); test: BSK_IMphg_IL8: BioMAP Diversity Plus: IMphg Assay for Interleukin-8 (IL8) Biomarker Activity (AID 2284277); conditions: primary human endothelial cells with macrophages
Experimental: BSK_IMphg is a cell-based, multiplexed-readout assay that uses venular endothelial cells and macrophages, a human vascular primary cell, with measurements taken at 24 hours after chemical dosing in a microplate: 96-well plate.BSK_IMphg_IL8 is an assay component measured in the BSK_IMphg assay. It measures IL-8 antibody related to regulation of gene expression using ELISA technology.Data from the assay component BSK_IMphg_IL8 was analyzed at the endpoint, BSK_IMphg_IL8, in the positive analysis fitting direction relative to DMSO as the negative control and baseline of activity. Using a type of binding reporter, gain or loss-of-signal activity can be used to understand protein changes. To generalize the intended target to other relatable targets, this assay endpoint is annotated to the 'cytokine' intended target family, where the subfamily is 'interleukins'.
The levels of cell surface (or secreted, indicated by the prefix "s") biomarker endpoints were measured by ELISA. Overt cytotoxicity to cells in confluent adherent cultures (all systems other than the BT system) was assessed by measuring total protein levels using sulforhodamine B (SRB) staining in parallel cultures at the time of biomarker measurements, indicated as SRB endpoints. For proliferation assays for adherent cell types, individual cell types are cultured at sub-confluence and relative cell numbers quantified by SRB staining at time points optimized for each system (48 h: 3C and CASM3C systems; 72 h: BT and HDF3CGF systems; 96 h: SAg system). SRB was performed by staining cells with 0.1% SRB after fixation with 10% TCA and reading wells at 560 nm.Viability and proliferation of PBMC (T cells) was quantified by Alamar Blue reduction for the SAg and BT systems. For PBMC viability (referred to as PBMC Cytotoxicity within the assay endpoint names), cells were plated (75,000/well in a 96-well plate) and then chemical samples added for 1 h before addition of activators, SEB and TSST-1 (20 ng/mL final concentration each). Cells were incubated for 90 h. Then, Alamar Blue (20 uL/well) (Invitrogen, Cat DAL1100) was added for 6 h, and the plates were read with a fluorescence microplate reader at 546/580 nm (excitation/emission). For PBMC proliferation, cells were plated and activated as above but incubated for only 16 h prior to addition of Alamar Blue. Plates were read after 6 h.

[2] = read-out: Intercellular Adhesion Molecule 1 (ICAM1), ICAM1 (gene 3383); test: BSK_BE3C_ICAM1: BioMAP Diversity Plus: BE3C Assay for Intercellular Adhesion Molecule 1 (ICAM1) Biomarker Activity (AID 2284278); conditions: primary human bronchial epithelial cells
Method in brief: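 Human primary bronchial epithelial cultures; compound added; 24 h incubation; cell-surface ICAM-1 measured by ELISA; signal increase fitted relative to DMSO negative control.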

[3] = read-out: Interferon-inducible T-cell alpha chemoattractant (ITAC), CXCL11 (gene 6373); test: BSK_BE3C_ITAC: BioMAP Diversity Plus: BE3C Assay for Interferon-inducible T-cell alpha chemoattractant (ITAC) Biomarker Activity (AID 2284279); conditions: primary human bronchial epithelial cells
Method in brief: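 Steps: dose human bronchial epithelial cells with chemical; incubate 24 h; measure I-TAC by ELISA; fit endpoint in positive direction against DMSO control. Cytotoxicity was checked in parallel cultures by SRB staining at harvest.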

[4] = read-out: Interleukin-8 (IL8), CXCL8 (gene 3576); test: BSK_BE3C_IL8: BioMAP Diversity Plus: BE3C Assay for Interleukin-8 (IL8) Biomarker Activity (AID 2284280); conditions: primary human bronchial epithelial cells
Method in brief: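 ELISA read-out of IL-8 in human lung bronchial epithelial primary cell cultures, 24 h post-dosing; endpoint analysed as signal increase relative to DMSO baseline.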

[5] = read-out: Epidermal growth factor receptor (EGFR), EGFR (gene 1956); test: BSK_BE3C_EGFR: BioMAP Diversity Plus: BE3C Assay for Epidermal growth factor receptor (EGFR) Biomarker Activity (AID 2284281); conditions: primary human bronchial epithelial cells
Method in brief: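 Primary human lung bronchial epithelial cells; compound, 24 h; EGFR measured by ELISA; positive-direction fit vs DMSO baseline.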

KRT18 (gene 3875) = test: BSK_BE3C_Keratin818: BioMAP Diversity Plus: BE3C Assay for Keratin 818 Biomarker Activity (AID 2284282); conditions: primary human bronchial epithelial cells
Method in brief: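 Chemicals are added to human lung bronchial epithelial primary cells (BE3C system) and incubated 24 h. Keratin 8/18 is then measured by ELISA, with parallel SRB total-protein staining gauging overt cytotoxicity.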

[6] = read-out: Matrix Metallopeptidase 9 (MMP9), MMP9 (gene 4318); test: BSK_BE3C_MMP9: BioMAP Diversity Plus: BE3C Assay for Matrix Metallopeptidase 9 (MMP9) Biomarker Activity (AID 2284283); conditions: primary human bronchial epithelial cells
Method in brief: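 Cells were dosed, incubated 24 h, then assayed for MMP-9 by ELISA; activity was fitted upward against DMSO. The system used human lung primary bronchial epithelial cells, with SRB total-protein staining run alongside for cytotoxicity.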

[7] = read-out: Plasminogen activator inhibitor-1 (PAI1), SERPINE1 (gene 5054); test: BSK_CASM3C_PAI1: BioMAP Diversity Plus: CASM3C Assay for Plasminogen activator inhibitor-1 (PAI1) Biomarker Activity (AID 2284284); conditions: primary human coronary artery smooth muscle cells;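 further: PAI-1 protein level measured by ELISA 24 h after dosing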
[8] = read-out: Vascular cell adhesion molecule 1 (VCAM1), VCAM1 (gene 7412); test: BSK_IMphg_VCAM1: BioMAP Diversity Plus: IMphg Assay for Vascular cell adhesion molecule 1 (VCAM1) Biomarker Activity (AID 2284286); conditions: primary human endothelial cells with macrophages
Method in brief: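 Human venular endothelial cells co-cultured with macrophages; VCAM-1 quantified by ELISA 24 h after dosing, fitted in the positive direction against DMSO. Cytotoxicity was checked in parallel cultures by SRB total-protein staining (0.1% SRB after 10% TCA fixation, 560 nm).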

[9] = read-out: Intercellular Adhesion Molecule 1 (ICAM1), ICAM1 (gene 3383); test: BSK_hDFCGF_ICAM1: BioMAP Diversity Plus: hDFCGF Assay for Intercellular Adhesion Molecule 1 (ICAM1) Biomarker Activity (AID 2284287); conditions: primary human foreskin fibroblasts
Method in brief: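 Primary human foreskin fibroblasts (hDFCGF system) dosed with chemical; ICAM-1 quantified by ELISA at 24 h relative to DMSO. Parallel SRB total-protein staining to assess overt cytotoxicity.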

Measured: AC50

OCC(F)(OC(F)(F)C(F)(OC(F)(F)C(F)(F)C(F)(F)F)C(F)(F)F)C(F)(F)F (stereo not drawn)
active: [3] 5.2 µM | [9] 5.06 µM and 2.52 µM
inactive: [1] | [2] | [3] | [4] | [5] | KRT18 (gene 3875) | [6] | [7] | [8]

O=C(O)C(F)(F)C(F)(F)C(F)(F)C(F)(F)C(F)(F)C(F)(F)C(F)(F)C(F)F
inactive: all assays above

CC(C)CCCC(C)(C)O
not listed: [1] | [8]
inactive: all other assays above

C=C(C)C(=O)OCCC(F)(F)C(F)(F)C(F)(F)C(F)(F)C(F)(F)C(F)(F)C(F)(F)C(F)(F)F
inactive: all assays above

O=S(=O)(O)C(F)(F)C(F)(F)OC(F)(F)C(F)(F)F
inactive: [1] | [2] | [3] | [4] | [5] | KRT18 (gene 3875) | [6] | [7] | [8] | [9]
active: [1] 41.7 µM

CCn1cc(C(=O)O)c(=O)c2ccc(C)nc21
not listed: [1] | [8]
inactive: all other assays above

CCCCN(CCO)CCO
not listed: [1] | [8]
inactive: all other assays above

O=C(O)C(F)(F)OC(F)(F)C(F)(F)OC(F)(F)C(F)(F)C(F)(F)C(F)(F)F
active: [3] 7.77 µM and 7.6 µM | [5] 35 µM and 17.7 µM
inactive: all other assays above

CC(=O)c1ccc(C)cc1
not listed: [1] | [8]
inactive: all other assays above

CC(C)(CO)CO
not listed: [1] | [8]
inactive: all other assays above

c1ccc(OCCOc2ccccc2)cc1
not listed: [1] | [8]
inactive: all other assays above

C=C(F)C(=O)OC(C(F)(F)F)C(F)(F)F
inactive: all assays above

CCCO[Si](OCCC)(OCCC)OCCC
not listed: [1] | [8]
inactive: all other assays above
